In test [1] the target is Tyrosine-protein kinase SYK (Homo sapiens) (UniProt P43405). Particulars: at 10 µM.
The target of test [2] is T1, Mitogen-activated protein kinase kinase kinase 7 (Homo sapiens) (UniProt O43318).
T1 sequence (whole entry): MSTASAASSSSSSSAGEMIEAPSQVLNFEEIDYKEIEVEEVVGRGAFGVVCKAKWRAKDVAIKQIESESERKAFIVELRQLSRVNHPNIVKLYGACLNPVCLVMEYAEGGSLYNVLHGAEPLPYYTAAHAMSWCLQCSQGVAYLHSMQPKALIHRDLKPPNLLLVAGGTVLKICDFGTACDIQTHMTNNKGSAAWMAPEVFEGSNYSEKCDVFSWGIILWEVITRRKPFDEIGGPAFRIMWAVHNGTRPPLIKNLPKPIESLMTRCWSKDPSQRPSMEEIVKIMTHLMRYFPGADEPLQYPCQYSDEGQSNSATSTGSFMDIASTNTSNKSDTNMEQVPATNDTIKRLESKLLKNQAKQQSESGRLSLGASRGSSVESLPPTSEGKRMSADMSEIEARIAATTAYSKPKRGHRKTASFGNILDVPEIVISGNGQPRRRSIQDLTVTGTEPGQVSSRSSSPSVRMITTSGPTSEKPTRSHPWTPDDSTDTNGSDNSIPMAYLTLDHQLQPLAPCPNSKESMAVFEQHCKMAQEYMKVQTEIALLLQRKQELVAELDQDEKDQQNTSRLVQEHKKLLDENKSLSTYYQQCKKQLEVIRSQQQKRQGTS
The conditions noted are these: at 1 µM.

Test [3] addresses T1, Mitogen-activated protein kinase kinase kinase 7 (Homo sapiens). Particulars: at 10 µM.
The target in test [4] is T2, Serine/threonine-protein kinase TAO1 (Homo sapiens) (UniProt Q7L7X3).
T2 sequence (whole entry): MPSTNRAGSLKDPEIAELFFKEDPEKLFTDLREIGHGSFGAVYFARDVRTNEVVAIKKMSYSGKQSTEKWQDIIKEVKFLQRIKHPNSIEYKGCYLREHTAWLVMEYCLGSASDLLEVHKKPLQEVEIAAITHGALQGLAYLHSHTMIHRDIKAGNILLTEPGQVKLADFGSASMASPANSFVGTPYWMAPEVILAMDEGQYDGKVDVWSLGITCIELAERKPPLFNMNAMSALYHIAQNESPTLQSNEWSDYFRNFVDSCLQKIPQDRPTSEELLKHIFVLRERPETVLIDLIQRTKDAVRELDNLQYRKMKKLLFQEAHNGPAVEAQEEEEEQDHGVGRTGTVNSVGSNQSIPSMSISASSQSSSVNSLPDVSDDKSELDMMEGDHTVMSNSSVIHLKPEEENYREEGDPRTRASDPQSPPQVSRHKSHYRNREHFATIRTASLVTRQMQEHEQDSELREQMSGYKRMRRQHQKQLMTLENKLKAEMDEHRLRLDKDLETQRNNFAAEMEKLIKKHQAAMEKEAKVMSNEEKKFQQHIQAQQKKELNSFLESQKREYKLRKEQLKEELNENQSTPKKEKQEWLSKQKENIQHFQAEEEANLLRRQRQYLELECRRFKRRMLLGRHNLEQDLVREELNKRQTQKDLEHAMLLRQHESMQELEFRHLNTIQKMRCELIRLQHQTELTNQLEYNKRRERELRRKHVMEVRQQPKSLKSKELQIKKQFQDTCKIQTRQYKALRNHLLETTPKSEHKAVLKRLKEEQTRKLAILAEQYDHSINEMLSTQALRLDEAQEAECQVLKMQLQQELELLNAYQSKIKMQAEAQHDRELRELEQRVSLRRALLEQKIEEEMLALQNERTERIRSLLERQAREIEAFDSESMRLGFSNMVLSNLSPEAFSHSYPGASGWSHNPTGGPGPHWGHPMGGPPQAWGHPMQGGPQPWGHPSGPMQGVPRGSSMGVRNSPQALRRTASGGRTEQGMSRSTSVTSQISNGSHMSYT
Particulars: at 1 µM.

Test [5] deals with T2, Serine/threonine-protein kinase TAO1 (Homo sapiens). Particulars: at 10 µM.
The target in test [6] is T3, Serine/threonine-protein kinase TAO2 (Homo sapiens) (UniProt Q9UL54).
T3 sequence (whole entry): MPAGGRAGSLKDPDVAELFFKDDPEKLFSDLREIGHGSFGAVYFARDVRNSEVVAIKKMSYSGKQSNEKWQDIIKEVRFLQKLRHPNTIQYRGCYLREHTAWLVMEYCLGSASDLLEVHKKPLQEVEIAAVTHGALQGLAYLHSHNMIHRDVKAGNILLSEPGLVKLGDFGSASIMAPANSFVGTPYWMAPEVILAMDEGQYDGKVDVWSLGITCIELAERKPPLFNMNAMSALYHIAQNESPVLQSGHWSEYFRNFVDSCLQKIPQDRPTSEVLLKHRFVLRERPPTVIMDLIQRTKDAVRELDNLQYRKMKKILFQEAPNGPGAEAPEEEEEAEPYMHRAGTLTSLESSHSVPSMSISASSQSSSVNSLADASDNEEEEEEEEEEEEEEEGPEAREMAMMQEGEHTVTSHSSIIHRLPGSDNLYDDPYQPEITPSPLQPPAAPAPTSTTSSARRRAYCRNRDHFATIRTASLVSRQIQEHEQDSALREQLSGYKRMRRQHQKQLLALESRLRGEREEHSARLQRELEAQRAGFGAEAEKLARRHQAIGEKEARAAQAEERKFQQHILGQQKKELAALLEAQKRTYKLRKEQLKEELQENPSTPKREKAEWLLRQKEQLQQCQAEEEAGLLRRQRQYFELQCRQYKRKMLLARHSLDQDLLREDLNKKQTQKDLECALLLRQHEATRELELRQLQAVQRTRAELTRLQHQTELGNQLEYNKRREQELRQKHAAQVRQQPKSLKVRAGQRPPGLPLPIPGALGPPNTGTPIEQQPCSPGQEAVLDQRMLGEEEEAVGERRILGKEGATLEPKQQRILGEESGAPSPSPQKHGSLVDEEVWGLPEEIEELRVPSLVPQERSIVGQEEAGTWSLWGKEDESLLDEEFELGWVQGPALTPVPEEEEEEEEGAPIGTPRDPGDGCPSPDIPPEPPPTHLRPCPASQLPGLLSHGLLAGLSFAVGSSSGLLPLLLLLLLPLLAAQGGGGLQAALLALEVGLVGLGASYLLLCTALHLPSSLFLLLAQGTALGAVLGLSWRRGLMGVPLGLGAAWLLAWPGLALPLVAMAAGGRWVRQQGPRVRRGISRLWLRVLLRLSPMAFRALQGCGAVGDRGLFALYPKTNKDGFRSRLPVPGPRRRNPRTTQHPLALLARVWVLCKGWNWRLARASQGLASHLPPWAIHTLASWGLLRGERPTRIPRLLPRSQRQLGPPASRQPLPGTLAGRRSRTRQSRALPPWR
The conditions noted are these: at 1 µM.

Test [7] addresses T3, Serine/threonine-protein kinase TAO2 (Homo sapiens). Particulars: at 10 µM.
The target of test [8] is T4, Serine/threonine-protein kinase TAO3 (Homo sapiens) (UniProt Q9H2K8).
T4 sequence (whole entry): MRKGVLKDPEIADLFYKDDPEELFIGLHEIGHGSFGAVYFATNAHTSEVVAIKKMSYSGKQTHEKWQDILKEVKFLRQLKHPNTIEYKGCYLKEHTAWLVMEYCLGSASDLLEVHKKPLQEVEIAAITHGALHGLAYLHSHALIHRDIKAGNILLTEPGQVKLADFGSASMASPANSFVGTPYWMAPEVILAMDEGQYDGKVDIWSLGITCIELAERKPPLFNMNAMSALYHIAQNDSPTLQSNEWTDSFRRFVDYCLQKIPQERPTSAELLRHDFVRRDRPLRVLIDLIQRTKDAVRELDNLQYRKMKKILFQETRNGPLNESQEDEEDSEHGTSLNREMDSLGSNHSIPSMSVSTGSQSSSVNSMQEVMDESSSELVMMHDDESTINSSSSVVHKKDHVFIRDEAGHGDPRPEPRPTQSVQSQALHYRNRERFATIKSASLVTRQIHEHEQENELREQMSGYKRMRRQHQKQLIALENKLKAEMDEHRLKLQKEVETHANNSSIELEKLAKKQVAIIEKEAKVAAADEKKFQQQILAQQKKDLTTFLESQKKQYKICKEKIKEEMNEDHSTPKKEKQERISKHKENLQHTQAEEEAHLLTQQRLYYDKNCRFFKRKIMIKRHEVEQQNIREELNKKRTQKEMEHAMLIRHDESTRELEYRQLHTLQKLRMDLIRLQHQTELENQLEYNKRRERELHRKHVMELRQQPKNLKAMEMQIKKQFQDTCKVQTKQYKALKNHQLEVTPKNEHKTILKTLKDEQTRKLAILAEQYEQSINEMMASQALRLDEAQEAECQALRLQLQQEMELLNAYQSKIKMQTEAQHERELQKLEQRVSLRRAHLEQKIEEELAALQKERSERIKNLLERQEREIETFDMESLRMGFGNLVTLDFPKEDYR
The conditions noted are these: at 1 µM.

Test [9] addresses T4, Serine/threonine-protein kinase TAO3 (Homo sapiens). Particulars: at 10 µM.
The target of test [10] is T5, Serine/threonine-protein kinase TBK1 (Homo sapiens) (UniProt Q9UHD2).
T5 sequence (whole entry): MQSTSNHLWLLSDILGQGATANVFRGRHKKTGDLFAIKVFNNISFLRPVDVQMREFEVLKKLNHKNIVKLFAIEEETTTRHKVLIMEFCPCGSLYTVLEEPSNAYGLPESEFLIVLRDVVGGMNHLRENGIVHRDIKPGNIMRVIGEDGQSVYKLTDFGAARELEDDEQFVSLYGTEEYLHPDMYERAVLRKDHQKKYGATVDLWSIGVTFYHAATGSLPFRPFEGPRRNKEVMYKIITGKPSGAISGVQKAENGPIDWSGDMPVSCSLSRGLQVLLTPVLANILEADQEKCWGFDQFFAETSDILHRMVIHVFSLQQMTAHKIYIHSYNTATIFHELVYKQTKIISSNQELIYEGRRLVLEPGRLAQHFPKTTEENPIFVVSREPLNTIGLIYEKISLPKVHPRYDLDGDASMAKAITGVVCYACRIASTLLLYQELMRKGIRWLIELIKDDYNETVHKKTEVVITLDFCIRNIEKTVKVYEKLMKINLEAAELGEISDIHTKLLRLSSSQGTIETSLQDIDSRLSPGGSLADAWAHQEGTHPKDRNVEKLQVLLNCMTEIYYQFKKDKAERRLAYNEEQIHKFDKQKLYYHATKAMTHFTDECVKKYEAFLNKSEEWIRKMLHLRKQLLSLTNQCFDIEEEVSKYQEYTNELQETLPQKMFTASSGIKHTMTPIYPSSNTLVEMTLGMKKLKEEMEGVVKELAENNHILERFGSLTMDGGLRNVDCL
Particulars: at 1 µM.

Experimental findings from ChEMBL document CHEMBL2218924, “A broad activity screen in support of a chemogenomic map for kinase signalling research and drug discovery” (Biochem J, 2013) are described below.

Regarding `Cc1nc(-c2ccccc2)c(-c2ccncc2)o1`, the residual activity stood at 116% in [1]; 103% in test [2]; 97% in test [3]; 103% in test [4]; 79% in test [5]; 120% in test [6]. Also, the residual activity was 108% in test [7], 107% in test [8], 101% in test [9] and 102% in test [10].
